Out of some 420,000 compounds screened, about 50,000 (12%) were called active. Inconclusive results (about 26%) are left out. The full list was thinned out, with actives kept by preference. Unmarked numbers belong to inactive results. Calls follow the shape of the dose curve; as a rule, active = well fitted inhibition curve with a large enough effect; inconclusive = small, poorly fitted or top-dose-only effect; inactive = flat fitted curve, though single readings scatter.
Assay: qHTS for Inhibitors of human tyrosyl-DNA phosphodiesterase 1 (TDP1): qHTS in cells in presence of CPT; also: nearly all actives have a fitted effect of over 55% in size
Conditions: chicken DT40 Tdp1-/-;hTDP1 cells + 20 nM CPT, ATP luminescence, 48 h; series mostly up to 46.2 µM; activity change, negative = growth inhibition: at the top concentration
Outline: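 Chicken DT40 Tdp1-/- cells stably complemented with human TDP1 were seeded at 400 cells/well in medium containing 20 nM camptothecin, exposed to pin-transferred compounds, and grown at 37 °C for at least 48 hr. Viability was read as ATP luminescence.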
% is scaled to controls: 0 for no effect and ±100 for the full control effect; potency is read from the fitted curve at half-maximal effect.

| SMILES | activity change, negative = growth inhibition | Potency |
| --- | --- | --- |
| CCCCOC(=O)Cn1c(=O)n(CC(=O)OCCCC)c2cc(C)ccc21 | -31.3% | – |
| CCN(CC(=O)Nc1c(F)cccc1F)C(=O)CN1c2cccc3cccc(c23)S1(=O)=O | -0.627% | – |
| Cc1ccc2c(c1)N(C(=O)Nc1ccc(Br)cc1F)CCO2 | 2.15% | – |
| CC(C)=CCC/C(C)=C/C(=O)O | -5.06% | – |
| O=C(Nc1ccc(F)cc1)c1cccnc1N1CCOCC1 | -2.24% | – |
| CCOCCCn1c(SCC(=O)Nc2cc(OC)ccc2OC)nc2ccccc2c1=O | – | 13 µM (active) |
| Cc1ccc(CCC(=O)Nc2ncc(Cc3cc(Cl)ccc3Cl)s2)o1 | – | 0.731 µM (active) |
| O=C1Nc2ccccc2NC(c2ccc3c(c2)OCO3)=C1N(Cc1ccc(F)cc1)C(=O)c1ccco1 | – | 16.4 µM (active) |
| Cc1nc2ccccn2c(=O)c1NC(=O)c1ccc(Br)o1 | -3.61% | – |
| O=C(COc1ccccc1)OCc1cc(=O)n2nc(-c3cccs3)sc2n1 | -2.16% | – |
| CCOc1ccc(NC(=O)CN(C)C(=O)Cc2sc(C)nc2-c2ccc(F)cc2)cc1OCC | -19% | – |
| Cc1ccccc1N1C(=O)C2ON(c3ccccc3)C(c3ccncc3)C2C1=O (configuration not stated) | -6.73% | – |
| Cc1ccc(C)c(NC(=O)C2CCCN2C(=O)OC(C)(C)C)c1 (configuration not stated) | 5.16% | – |
| Cc1nnc(SC(C(=O)c2ccccc2)c2ccccc2)[nH]c1=O (configuration not stated) | -0.428% | – |
| CC(=O)C(CC(=O)N1CCCC1)C(=O)Nc1ccc(Cl)cc1 (configuration not stated) | -3.12% | – |
| COc1ccc2c(CC(=O)OCC(=O)NC(N)=O)coc2c1 | -2.76% | – |
| COCCN(C(=O)CC1CCCCC1)c1c(N)n(CC(C)C)c(=O)[nH]c1=O | -7.04% | – |
| O=C(C1CCCN(S(=O)(=O)c2ccccc2)C1)N1CCN(c2ccc(F)cc2)CC1 (configuration not stated) | – | 11.6 µM (active) |
| Cc1csc(NC(=O)c2ccc(C)s2)n1 | -0.098% | – |
| COc1ccc(CNc2nccs2)cc1 | -19.3% | – |
| CC[C@]12c3[nH]c4ccc(OC)cc4c3CCN1C(=O)C(CC(=O)NCc1ccco1)C[C@@H]2C(=O)N1CCN(C(=O)C2CC2)CC1 (some centres not stated) | -10% | – |
| Cc1cc(C)cc(NC(=O)Cn2c(=O)c3ccccc3n3nncc23)c1 | 9.23% | – |
| CC(NC(=O)c1cc(Sc2ccc(F)cc2F)nc2ccccc12)c1ccccc1 (configuration not stated) | – | 13 µM (active) |
| O=C(CSc1ccc(Cl)cc1)NC1CC1 | -22.6% | – |
| CCc1ccccc1NC(=O)c1ccc2c(c1)CCN2S(C)(=O)=O | 9.03% | – |
| Cc1ccc(Cn2c(=O)n(-c3ccc(C)cc3)c(=O)c3c2c2cc(C)ccc2n3C)cc1 | 7.58% | – |

| SMILES | activity change, negative = growth inhibition | Potency |
| --- | --- | --- |
| COc1cc(C(=O)Nc2ccc(OCc3cc(=O)n4ccc(C)cc4n3)cc2)cc(OC)c1OC | -7.29% | – |
| COc1ccc(CCNc2nc3c(-c4cccc(F)c4)nnn3c3ccccc23)cc1OC | -2.75% | – |
| Cc1ccc(-c2cn3c(n2)sc2cc(C(=O)NCCCc4ccccc4)ccc23)cc1 | – | 14.6 µM (active) |
| Cc1ccccc1S(=O)(=O)N1[C@@H](c2cccc(Cl)c2)C(C(=O)O)=CC[C@H]1c1ccc(Cl)cc1 | -0.808% | – |
| CCCc1nc2ccccc2c(=O)n1/N=C/c1ccc(O)c(O)c1 | – | 11.6 µM (active) |
| CCCNC(=O)C1(C)CCN(C(=O)c2ccccc2OC(F)(F)F)C1 (configuration not stated) | -16.5% | – |
| O=c1c2ccccc2nc(CSc2nnnn2-c2ccccc2)n1-c1ccccc1 | -15.2% | – |
| CC(Oc1ccc2c(-c3ccccc3)cc(=O)oc2c1)C(=O)NC(Cc1c[nH]c2ccccc12)C(=O)O (configuration not stated) | 6.52% | – |
| C=CCC[C@@H](Cc1ccc(F)cc1)C(=O)OC[C@@H](C)NC(=O)[C@H](CC=C)CC(=O)N(CCO)Cc1ccccc1 | – | 13 µM (active) |
| Cc1ccc(N=C2NC(=O)c3cccc([N+](=O)[O-])c32)cc1 | -21.1% | – |
| C[C@H]1CN([C@@H](C)CO)C(=O)CCCn2nncc2CO[C@@H]1CN(C)S(=O)(=O)c1cccc(C#N)c1 | 23% | – |
| CC1(C(=O)NCc2ccccc2)CSCC(=O)N1CCCn1ccnc1 (configuration not stated) | 15.7% | – |
| COc1ccc(OC)c(NC(=O)c2cc(-c3cc(F)ccc3OCC3CCCO3)n[nH]2)c1 (configuration not stated) | – | 8.2 µM (active) |
| CCNC(=S)Nc1cccc(Cl)c1C | -13.1% | – |
| O=C(NCc1ccccc1)c1ccc(S(=O)(=O)Nc2cccc(C(F)(F)F)c2)cc1 | -21% | – |
| Cc1ccccc1Cn1nc(C)c(NC(=O)C(F)(F)F)c1C | 7.52% | – |
| NC(=O)C1(Nc2ccccc2Cl)CCCC1 | 1.03% | – |
| N/C(=N\OC(=O)CC1CCCCC1)c1ccccc1 | 3.6% | – |
| N#Cc1cccc(CSc2ncnc(N)n2)c1 | -17.8% | – |
| COc1ccc(CNC(=O)CN(C(=O)c2csnn2)c2cnc3ccccc3c2)cc1 | -24% | – |
| CCOC(=O)c1cc(-c2ccccc2)n(-c2cccc(C(=O)Nc3cc(OC)cc(OC)c3)c2)c1C | -5.9% | – |
| O=C(CN1C(=O)NC2(CCCC2)C1=O)Nc1ccc(F)c(F)c1F | 1.12% | – |
| O=C(NNS(=O)(=O)c1ccc(F)cc1)c1ccc([N+](=O)[O-])cc1Cl | -27.5% | – |
| COc1cccc(OCCCN2CCCCCC2)c1 | 7.79% | – |
| Cc1cccc(C(=O)Nc2ccccc2-c2nnn(CC(=O)Nc3ccc4c(c3)OCCO4)n2)c1 | -23.9% | – |
| CC(=O)Nc1ccc(S(=O)(=O)N2CCN(S(=O)(=O)c3cccs3)CC2)cc1 | 4.79% | – |

| SMILES | activity change, negative = growth inhibition | Potency |
| --- | --- | --- |
| CCOC(=O)c1c(S(=O)(=O)NCC(=O)Nc2ccc(C)cc2)c(C)n(C)c1C | -2.49% | – |
| O=C(COC(=O)Cc1ccccc1F)NNC(=O)c1ccc(Cl)cc1 | -7.31% | – |
| Cc1ccc(S(=O)(=O)Nc2nc(N)n(-c3ccccc3)n2)cc1 | 1.91% | – |
| O=S1(=O)CCOC[C@H](Cc2ccccc2)N1Cc1ccccc1Br | -0.698% | – |
| COc1cccc(NC(=O)N2CCCC2C(=O)NC2CCCCC2)c1 (configuration not stated) | 6% | – |
| O=C(CSc1nnc(SCc2ccc(F)cc2)s1)Nc1ccc(C(=O)O)cc1 | -15.4% | – |
| O=C(CN1CCN(CC(=O)Nc2ccc3c(c2)OCO3)CC1)Nc1ccc(F)cc1 | -6.39% | – |
| COc1ccc(NC(=O)c2ccco2)cc1NC(=O)c1ccc(C#N)cc1F | -2.04% | – |
| CCOc1cc(N2CCOCC2)c(OCC)cc1NC(=O)COc1cccc2cccnc12 | – | 10.3 µM (active) |
| CSc1ccccc1NC(=O)COC(=O)CCCOc1ccc(C)cc1 | -3.52% | – |
| COC(=O)c1sc2ncccc2c1OCc1ccc(Cl)cc1Cl | -28.6% | – |
| Cc1ccc(NC(=O)c2oc3ccccc3c2NC(=O)Cc2cccs2)cc1 | -14.1% | – |
| COc1ccccc1CNC(=O)C(Cc1ccccc1)NS(=O)(=O)c1ccc2c(c1)oc(=O)n2C (configuration not stated) | – | 20.6 µM (active) |
| COc1ccccc1-n1cn[nH]c1=S | – | 29.1 µM (active) |
| Cc1cccn2c(=O)c(/C=C(\C#N)S(=O)(=O)c3ccc(Cl)cc3)c(N3CCC(C(N)=O)CC3)nc12 | 0.471% | – |
| COc1ccc(OCC(=O)NCCS(=O)(=O)N2CCN(c3ccc(F)cc3)CC2)cc1 | -11.2% | – |
| O=C1C=C(c2cccc(Cl)c2)C[C@@H](c2ccc(F)cc2)C1 | -20% | – |
| COc1cc(OC)c2c(c1Cl)OC1(C2=O)C(O)=CC(=O)CC1C (configuration not stated) | -20.9% | – |
| CCOc1cc(N2CCOCC2)c(OCC)cc1NC(=O)c1ccc(C)s1 | – | 9.2 µM (active) |
| CSc1nc(Nc2ccc(F)cc2)cc(-c2ccccc2)n1 | – | 14.6 µM (active) |
| C=CCn1c(CNC(=O)c2ccco2)nnc1SCC(=O)c1ccc(OC)cc1 | -26.5% | – |
| Cc1c(NC(=O)Nc2cccc([N+](=O)[O-])c2)c(=O)n(-c2ccccc2)n1C | – | inactive |
| Cc1csc[n+]1CCC1CCCCC1 | – | 20 µM (active) |
| Cc1cc(=O)oc2c(C)c(OCC(=O)NCCc3ccc(S(N)(=O)=O)cc3)ccc12 | -8.7% | – |
| CC(C)(C)C1CCC(C(=O)NCC(c2cccs2)N2CCOCC2)CC1 (configuration not stated) | – | 16.4 µM (active) |
| O=C(CC1SC(N2CCOCC2)=NC1=O)Nc1ccccc1F (configuration not stated) | 5.5% | – |

| SMILES | activity change, negative = growth inhibition | Potency |
| --- | --- | --- |
| CC(=O)Nc1ccc(NC(=O)COc2ccc(S(=O)(=O)NC(C)c3ccccc3)cc2)cc1 (configuration not stated) | -5.71% | – |
| CCOc1cc(/C=N/NC(=O)c2cccc(S(=O)(=O)N3CCOCC3)c2)ccc1OCC(=O)N(C)C | – | inactive |
| O=C(CCc1ccccc1)Nc1ccc(NC(=O)C2CCCCC2)nc1 | – | inactive |
| Cc1ccc(S(=O)(=O)NCC(=O)N(CC(=O)NCC2CCCO2)c2cccc(F)c2)cc1 (configuration not stated) | -1.7% | – |
| COc1ccccc1C1=Nc2cccc3cccc(c23)N1 | – | 5.17 µM (active) |
| Cc1ccc(Cc2c(C)nc3nc(SCC(=O)NCCN4CCOCC4)nn3c2C)cc1 | -20.8% | – |
| CCOC(=O)c1c(C)[nH]c2c1-c1ccccc1C(=O)C2=O | – | 0.517 µM (active) |
| CCC1CCC2(CC1)NC(=O)N(CC(=O)Nc1ccc(OC)cc1)C2=O (configuration not stated) | -25.3% | – |
| O=C(COC(=O)CNC(=O)c1ccco1)Nc1ccc(F)cc1 | 4.84% | – |
| O=S(=O)(c1ccc(Br)cc1)c1nc(-c2ccccc2)oc1N1CCOCC1 | -29.8% | – |
| Cc1cccc(NC(=O)c2cc(S(=O)(=O)N3CCC4(CC3)OCCO4)ccc2F)c1 | 3.62% | – |
| CCC(C(=O)Nc1ccc2c(c1)OCCO2)c1ccccc1 (configuration not stated) | -5.39% | – |
| CCc1ccc(-c2cc3c(=O)n(CC(=O)NCCCN4CCN(Cc5ccccc5)CC4)nc(C)n3n2)cc1 | – | 20.6 µM (active) |
| N#Cc1ccc(-c2ccc3nccn3c2)cc1 | 7.78% | – |
| COc1ccc(CNC(=O)c2ccc3c(c2)nc2n3CCOC2)c(OC)c1 | 1.11% | – |
| Cc1ccccc1Nc1nc(N)nc(COC(=O)CCC(=O)c2ccc(F)cc2)n1 | -18.4% | – |
| CCc1nn(CC(=O)Nc2cccc(C)c2C)c(=O)c2cc3sccc3n12 | -1.63% | – |
| CC(C)[C@H](NC(=O)N1CCn2c1nc1ccccc12)C(=O)NC1CC1 | 3.89% | – |
| CCCNc1ncnc2sc(C)c(C)c12 | – | 16.4 µM (active) |
| Cc1nc(Nc2ccc(S(=O)(=O)N3CCCC3)cc2)c2nnn(Cc3ccccc3)c2n1 | 0.0843% | – |
| COc1cc(OC)cc(C(=O)Nc2ccc3nc(Nc4cccc(C(F)(F)F)c4)cc(C)c3c2)c1 | – | 9.2 µM (active) |
| COc1cc(NS(=O)(=O)c2ccc(NC(=O)c3ccc(S(=O)(=O)N4CCCCC4)cc3)cc2)ncn1 | -1.79% | – |
| CCCCC(NC(=O)c1cccc(Br)c1)C(=O)O (configuration not stated) | 2.45% | – |
| CC1C(=O)Nc2ccc(S(=O)(=O)N3CCN(c4ccccc4F)CC3)cc2NC1=O (configuration not stated) | – | 9.2 µM (active) |

Source: PubChem BioAssay AID686979 (National Center for Advancing Translational Sciences (NCATS), 2013)
